# Test results reported in the supplement of paper PMC11865577.
# Where a name gives a salt, the structure may show the parent alone.
# Tested on: SARS-CoV-2 low-rank motif (SARS-low)
# Experiment: normalised indicator fluorescence (fraction of RNA + indicator signal without compound); higher = less displacement of indicator (weaker competition)
# Details: compound concentration: 5 uM, 30 min
# Summary of the method: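 Compounds, each at about 5 uM final from 0.25 μL of 1 mM DMSO stock, were tested in 96-well plates for displacement of TO-PRO-1 or TO-PRO-3 from RNA in 20 mM phosphate pH 7.0, 20 mM NaCl, 80 mM KCl. Fluorescence was recorded after 30 min on an Infinite 200 PRO (excitation 485 or 620 nm). Reported values are averages of two independent experiments, calculated as indicator fluorescence minus the buffer-plus-indicator blank, divided by the RNA-plus-indicator signal without compound.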
# [1] = indicator: TO-PRO-1 0.1 uM, RNA concentration: 0.1 uM
# [2] = indicator: TO-PRO-3 0.5 uM, RNA concentration: 0.5 uM
Compound,normalised indicator fluorescence [1],normalised indicator fluorescence [2]
COc1ccc(-c2nc(-c3cc(C(F)(F)F)cc(C(F)(F)F)c3)n(Cc3ccc(C(N)=O)cc3)c2-c2ccc(OC)cc2)cc1 [Apoptozole],1.12,1.14
Oc1cc(O)c2c(c1)O[C@H](c1ccc(O)c(O)c1)[C@@H](O)C2 [(+)-Catechin Hydrate],0.966,1.16
Cn1cc(C2=C(c3cn(CCCSC(=N)N)c4ccccc34)C(=O)NC2=O)c2ccccc21 [Ro 31-8220 Mesylate],,1.01
C/C1=C/CC[C@H](C)C(=O)C[C@@H](C(C)C)C(=O)C1 [Curdione],1.15,1.1
CC1=NN(c2ccccc2)C(=O)C1 [Edaravone],1.13,1.32
O=[N+]([O-])c1ccc(-c2nc(-c3ccc(F)cc3)c(-c3ccncc3)[nH]2)cc1,,0.939
COC(=O)c1ccc([C@H]2c3[nH]c4ccccc4c3C[C@H](C(=O)OC)N2C(=O)CCl)cc1,1,1.16
Cc1cccc(CC(=O)N2CCc3c2ccc(-c2cn(C)c4ncnc(N)c24)c3F)n1,1.06,1.05
O=C(NC(Cc1cc(=O)[nH]c2ccccc12)C(=O)O)c1ccc(Cl)cc1 (stereo not drawn) [Rebamipide],1.3,1.07
O=c1cc(-c2ccc(O)c(-c3c(O)cc(O)c4c(=O)cc(-c5ccc(O)cc5)oc34)c2)oc2cc(O)cc(O)c12 [Amentoflavone],1.31,
N=C(NCCCCCCNC(=N)NC(=N)Nc1ccc(Cl)cc1)NC(=N)Nc1ccc(Cl)cc1 [Chlorhexidine],1.11,1.16
CCNC(=O)c1[nH]nc(-c2cc(Cl)c(O)cc2O)c1-c1ccc(OC)cc1,1.25,1.22
O=C(COc1ccc(Cl)cc1)NC1CCC(NC(=O)COc2ccc(Cl)cc2)CC1 (stereo not drawn),1.05,0.94
CC(=O)O[C@H]1C[C@@]2(C)[C@@H](C[C@@H](O)[C@H]3[C@@]4(C)CC[C@@H](O)[C@@H](C)[C@@H]4CC[C@@]32C)/C1=C(\CCC=C(C)C)C(=O)O [Fusidine],1.26,1.12
C[C@@H]1O[C@@H](O[C@H]2[C@H](Oc3cc(O)c4c(c3)O[C@H](c3ccc(O)cc3)CC4=O)O[C@H](CO)[C@@H](O)[C@@H]2O)[C@H](O)[C@H](O)[C@H]1O [Naringin],1.14,1.13
COc1ccc(-c2coc3cc(O)ccc3c2=O)cc1O [Calycosin],1.4,1.09
CN(NC(=O)CC(=O)NN(C)C(=S)c1ccccc1)C(=S)c1ccccc1 [Elesclomol],1.17,1.25
COc1nccnc1NS(=O)(=O)c1ccc(NC(=O)/C=C/c2ccc([N+](=O)[O-])s2)cc1 [Necrosulfonamide],1.16,0.996
Oc1ccc(OC2CCCCO2)cc1 (stereo not drawn) [Deoxyarbutin],1.17,0.988
CC(C)OC(=O)CCC/C=C\C[C@@H]1[C@@H](CC[C@@H](O)CCc2ccccc2)[C@H](O)C[C@@H]1O [Latanoprost],1.12,1.2
C[C@@H]1O[C@@H](O[C@@H]2[C@@H](O)[C@H](OCCc3ccc(O)c(O)c3)O[C@H](CO)[C@H]2OC(=O)/C=C/c2ccc(O)c(O)c2)[C@H](O)[C@H](O)[C@H]1O [Verbascoside],,1.16
COc1ccc(C2CC(=O)c3c(O)cc(OC4OC(COC5OC(C)C(O)C(O)C5O)C(O)C(O)C4O)cc3O2)cc1OC (stereo not drawn) [Methyl hesperidin],1.08,1.37
Cc1c(C)c2c(c(C)c1O)CC[C@@](C)(CCC[C@H](C)CCC[C@H](C)CCCC(C)C)O2 [Vitamin E],1.07,1.16
CC(=O)CCCCn1c(=O)c2c(ncn2C)n(C)c1=O [Pentoxifylline],1.23,1.05
COc1ccc([C@@H]2OC[C@H]3[C@@H]2CO[C@@H]3c2ccc(O[C@@H]3O[C@H](CO)[C@@H](O)[C@H](O)[C@H]3O)c(OC)c2)cc1OC [Forsythin],1.1,1.16
Cc1cc(C(C)(C)C)c(O)c(C(C)(C)C)c1,1.26,1.23
CO[C@@H]1[C@H](N(C)C(=O)c2ccccc2)C[C@H]2O[C@]1(C)n1c3ccccc3c3c4c(c5c6ccccc6n2c5c31)C(=O)NC4 [Midostaurin],,1.35
CNc1ccc([N+](=O)[O-])c(Nc2ccc3[nH]ncc3c2)n1,1.01,1.14
C[C@@H]1O[C@@H](Oc2c(-c3cc(O)c(O)c(O)c3)oc3cc(O)cc(O)c3c2=O)[C@H](O)[C@H](O)[C@H]1O [Myricetrin],0.999,1.07
